Source: PubChem BioAssay
Activity calls are given as the source filed them.

What was measured:
[1] = optical density shifts of acrAB sulA E. coli – strain DRC41, OD650, 48 h, E. coli filamentation inducer project, primary screen (AID 1152); details: higher = more signal, called active from +8 up or from −8 down;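 further: E. coli MC1000 strain DRC41 lacking acrAB efflux pump and sulA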
[2] = probe aLefty1 binding on compound microarray – biochemical, small-molecule microarray, 635/667 nm fluorescence, primary screen (AID 1153); details: higher = more signal;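 further: score merges spot fluorescence with signal-to-noise ratio from the scanned slide images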
[3] = plasmodial surface anion channel blockers, osmotic lysis – cell-based, P. falciparum Indochina, OD700, 1 h, primary screen (AID 1154); details: P. falciparum Indochina infected RBC osmotic lysis, higher = more signal, called active from +8 up or from −8 down
[4] = plasmodial surface anion channel blockers, osmotic lysis – cell-based, P. falciparum Indochina, OD700, 2 h, primary screen (AID 1155);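 further: lysis reports solute entry through the parasite surface anion channel PSAC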; details: P. falciparum Indochina infected erythrocytes, higher = more signal, called active from +8 up or from −8 down
[5] = changes in parasitized red cell lysis, either direction – P. falciparum Indochina, OD700, 3 h, PSAC antagonist project, primary screen (AID 1156); details: P. falciparum-infected erythrocytes, osmotic lysis, higher = more signal, called active from +8 up or from −8 down
[6] = plasmodial surface anion channel blockers, osmotic lysis – cell-based, P. falciparum Indochina, OD700, 18 h, primary screen (AID 1157); details: P. falciparum Indochina infected erythrocytes, osmotic lysis OD700, 18 h; higher = more signal, called active from +8 up or from −8 down
[7] = S6 kinase pathway phospho-S6 level changes – cell-based, A549, cytoblot, luminescence, serum-stimulated, primary screen (AID 1158); details: 5 h, higher = more signal;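 further: serum-stimulated A549 lung adenocarcinoma cells; signal is phosphorylated S6 detected by cytoblot immunostaining with HRP secondary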
[8] = molecular target: NADPH oxidase 2 (Homo sapiens) (UniProt P04839); assay: compounds shifting NOX2 Amplex Red fluorescence – cell-based, HEK293-NOX2, PMA-stimulated, NOX inhibitor project, primary screen (AID 1159); details: 45 min, higher = more signal, called active from +8 up or from −8 down; further: test concentration not given here
[9] = molecular target: NADPH oxidase 4 (Homo sapiens) (UniProt Q9NPH5); assay: compounds shifting NOX4 Amplex Red fluorescence – cell-based, HEK293-NOX4, tetracycline-induced, NOX inhibitor project, primary screen (AID 1160); details: HEK293-NOX4, Amplex Red H2O2 fluorescence, 45 min; higher = more signal, called active from +8 up or from −8 down
[10] = molecular target: NADPH oxidase 5 (Homo sapiens) (UniProt Q96PH1); assay: compounds shifting NOX5 Amplex Red fluorescence – cell-based, HEK293-NOX5, NOX inhibitor project, primary screen (AID 1161); details: HEK293-NOX5, ionomycin, 45 min, higher = more signal
[11] = compound effects on lung adenocarcinoma cell viability – A549, calcein-AM fluorescence, 48 h, basal, profiling panel (AID 1162); details: higher = more signal; further: test concentration not given here
[12] = compound effects on differentiated 3T3-L1 adipocyte viability – cell-based, 3T3-L1 adipocytes, calcein-AM fluorescence, 48 h, basal, profiling panel (AID 1163); details: 3T3-L1 adipocytes viability, higher = more signal; further: test concentration not given here
[13] = compound effects on hepatocellular carcinoma cell viability – HepG2, calcein-AM fluorescence, 48 h, basal, profiling panel (AID 1164); details: higher = more signal; further: test concentration not given here
[14] = compound effects on multiple myeloma cell viability – MM1S, calcein-AM fluorescence, 48 h, basal, profiling panel (AID 1165); details: higher = more signal;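 further: viability of MM1S multiple myeloma cells under basal unstimulated conditions; test concentration not given here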
[15] = calcein-AM signal in unstimulated myeloma cells – cell-based, calcein-AM fluorescence, 48 h, PK04 Diversity Set, profiling panel (AID 1166); details: RPMI8226 myeloma viability, higher = more signal;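 further: cells grown under basal conditions without added stimulus; test concentration not given here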
[16] = JC-1 mitochondrial signal, unstimulated HepG2 cells – cell-based, JC-1 fluorescence, 24 h, 100 nL compound, profiling panel (AID 1167); details: HepG2 mitochondrial potential, higher = more signal; further: test concentration not given here
[17] = JC-1 mitochondrial signal, unstimulated adipocytes – cell-based, JC-1 fluorescence, 3T3-L1 adipocytes, 24 h, 100 nL compound, profiling panel (AID 1168); details: JC-1 mitochondrial fluorescence, higher = more signal, called active from +8 up or from −8 down; further: test concentration not given here
[18] = JC-1 mitochondrial signal, unstimulated myeloma cells – cell-based, JC-1 fluorescence, RPMI8226, 24 h, 100 nL compound, profiling panel (AID 1169); details: JC-1 mitochondrial potential fluorescence, higher = more signal; further: test concentration not given here
[19] = JC-1 mitochondrial signal, unstimulated MM1S myeloma – cell-based, JC-1 fluorescence, 24 h, 100 nL compound, profiling panel (AID 1170); details: MM1S mitochondrial potential, higher = more signal; further: test concentration not given here
[20] = resazurin metabolic signal in A549 cells – cell-based, resazurin fluorescence, 24 h, PK04 Diversity Set, profiling panel (AID 1171); details: A549 viability, higher = more signal, called active from +8 up or from −8 down; further: test concentration not given here

Chain of NADPH oxidase 2 (Homo sapiens) (P04839 whole entry, looked up): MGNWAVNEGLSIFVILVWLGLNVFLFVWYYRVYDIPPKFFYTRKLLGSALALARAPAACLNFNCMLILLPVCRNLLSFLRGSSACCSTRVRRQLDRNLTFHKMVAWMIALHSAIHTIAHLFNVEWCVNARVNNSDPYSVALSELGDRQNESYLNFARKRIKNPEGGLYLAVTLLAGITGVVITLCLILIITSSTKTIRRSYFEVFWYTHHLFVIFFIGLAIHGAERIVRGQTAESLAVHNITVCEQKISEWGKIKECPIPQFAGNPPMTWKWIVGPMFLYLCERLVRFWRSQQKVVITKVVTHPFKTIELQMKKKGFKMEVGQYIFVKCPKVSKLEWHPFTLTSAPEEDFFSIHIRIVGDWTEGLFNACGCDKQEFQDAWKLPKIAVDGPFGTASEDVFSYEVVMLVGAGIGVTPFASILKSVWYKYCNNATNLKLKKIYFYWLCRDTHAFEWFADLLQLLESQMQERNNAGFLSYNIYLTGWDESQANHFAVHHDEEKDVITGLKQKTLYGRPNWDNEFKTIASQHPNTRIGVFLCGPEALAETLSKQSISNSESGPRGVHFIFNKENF
Chain of NADPH oxidase 5 (Homo sapiens) (Q96PH1 whole entry, looked up): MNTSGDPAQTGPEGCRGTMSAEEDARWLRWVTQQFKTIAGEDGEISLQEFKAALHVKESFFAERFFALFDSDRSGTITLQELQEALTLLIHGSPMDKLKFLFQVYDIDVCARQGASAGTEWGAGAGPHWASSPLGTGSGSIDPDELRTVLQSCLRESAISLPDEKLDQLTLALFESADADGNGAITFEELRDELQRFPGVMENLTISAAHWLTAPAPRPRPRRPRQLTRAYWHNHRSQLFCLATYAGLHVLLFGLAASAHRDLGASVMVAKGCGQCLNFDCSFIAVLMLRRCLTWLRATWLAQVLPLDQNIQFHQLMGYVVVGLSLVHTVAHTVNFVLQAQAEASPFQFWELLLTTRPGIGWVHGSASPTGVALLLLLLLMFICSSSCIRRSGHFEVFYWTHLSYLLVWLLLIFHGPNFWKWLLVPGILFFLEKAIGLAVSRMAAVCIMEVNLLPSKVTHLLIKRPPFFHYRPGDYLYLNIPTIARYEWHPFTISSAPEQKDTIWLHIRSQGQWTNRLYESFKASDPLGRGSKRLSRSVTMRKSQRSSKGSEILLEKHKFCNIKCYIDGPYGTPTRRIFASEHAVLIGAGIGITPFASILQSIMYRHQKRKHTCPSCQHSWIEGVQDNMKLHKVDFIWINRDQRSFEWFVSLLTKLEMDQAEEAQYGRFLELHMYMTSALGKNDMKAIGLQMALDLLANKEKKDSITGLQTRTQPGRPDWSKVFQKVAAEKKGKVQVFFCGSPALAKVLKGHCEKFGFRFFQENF
Chain of NADPH oxidase 4 (Homo sapiens) (Q9NPH5 whole entry, looked up): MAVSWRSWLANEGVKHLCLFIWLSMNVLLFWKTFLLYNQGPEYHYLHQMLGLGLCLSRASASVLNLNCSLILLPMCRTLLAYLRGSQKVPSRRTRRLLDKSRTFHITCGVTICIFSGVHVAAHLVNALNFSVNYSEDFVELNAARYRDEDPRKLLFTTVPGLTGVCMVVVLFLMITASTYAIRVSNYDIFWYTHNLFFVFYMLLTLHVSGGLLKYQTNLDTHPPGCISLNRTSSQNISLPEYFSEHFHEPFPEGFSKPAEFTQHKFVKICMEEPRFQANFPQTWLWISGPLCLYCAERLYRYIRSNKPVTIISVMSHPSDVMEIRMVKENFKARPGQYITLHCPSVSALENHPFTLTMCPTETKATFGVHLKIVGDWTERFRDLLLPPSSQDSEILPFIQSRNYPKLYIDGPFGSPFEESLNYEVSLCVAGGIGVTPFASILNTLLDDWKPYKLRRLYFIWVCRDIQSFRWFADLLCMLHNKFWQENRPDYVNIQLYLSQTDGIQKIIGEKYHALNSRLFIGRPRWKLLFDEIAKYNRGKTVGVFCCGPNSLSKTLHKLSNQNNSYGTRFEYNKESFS

SMILES | z-score [1] | composite z-score [2] | z-score [3] | z-score [4] | z-score [5] | z-score [6] | z-score [7] | z-score [8] | z-score [9] | z-score [10] | z-score [11] | z-score [12] | z-score [13] | z-score [14] | z-score [15] | z-score [16] | z-score [17] | z-score [18] | z-score [19] | z-score [20]
CC(C)(C)OC(=O)CC[C@]1(C(=O)NCCN2CCOCC2)N=C(c2ccc(OCCCO)cc2)O[C@H]1c1ccccc1N=[N+]=[N-] | -0.105 (inactive) | 0.591 | 31.3 (active) | 29.2 (active) | 2.64 (inactive) | 6.62 (inactive) | -0.136 | -2.46 (inactive) | 1.62 (inactive) | -1.99 | -0.877 | 0.303 | 0.309 | -0.603 | -0.711 | 1.27 | 1.21 (inactive) | -0.683 | -0.961 | -0.201 (inactive)
CCCC[C@@H]1C[C@H]1[C@@H](NC(=O)c1ccccc1)c1ccc(Cl)cc1 | -2.41 (inactive) | 0.233 | 1.72 (inactive) | 0.589 (inactive) | -0.573 (inactive) | 0.839 (inactive) | -0.584 | -0.093 (inactive) | -0.505 (inactive) | 1.86 | -1.35 | -0.847 | -1.17 | -1.23 | -1.45 | 0.229 | -1.6 (inactive) | -0.852 | -1.19 | 2.09 (inactive)
COC(=O)[C@@]1(Cc2ccc(OC)cc2)[C@H]2c3cc(C(=O)N(C)C)n(Cc4nc5ccccc5[nH]4)c3C[C@H]2CN1C(=O)c1ccccc1 | -2.02 (inactive) | 0.905 | 2.03 (inactive) | 0.724 (inactive) | 0.482 (inactive) | 1.25 (inactive) | 0.123 | 0.576 (inactive) | 1.85 (inactive) | 2.4 | -2.46 | -0.529 | -1.79 | -1.37 | -3.86 | 2.13 | -1.24 (inactive) | -0.737 | -1.49 | -0.88 (inactive)
O=C1O[C@H](c2ccccc2)[C@H](c2ccccc2)N2[C@H]1[C@@H](C(=O)O)[C@]1(C(=O)Nc3ccccc31)[C@H]2c1ccc(O)cc1 | -0.611 (inactive) | -0.0501 | 1.26 (inactive) | 0.789 (inactive) | -0.236 (inactive) | 0.678 (inactive) | 0.374 | -0.295 (inactive) | -0.697 (inactive) | 1.31 | 0.29 | -0.268 | -0.733 | 0.0137 | 0.605 | -1.33 | -1.43 (inactive) | 0.73 | 0.0818 | 0.769 (inactive)
O=C1OCC=C[C@H]2OC34C=CCN(Cn5nnc6ccccc65)C(=O)[C@H]3N(CCCCCCO)C(=O)[C@@H]4[C@@H]12 (stereo not given in full) | -0.169 (inactive) | 0.32 | 1.99 (inactive) | 0.89 (inactive) | 1.15 (inactive) | 0.648 (inactive) | -0.394 | 1.77 (inactive) | -0.17 (inactive) | 2.24 | -0.4 | 0.352 | 0.226 | 1.15 | 0.447 | -0.688 | -0.0324 (inactive) | -0.638 | -0.467 | -0.402 (inactive)
CC(C)CN1C(=O)[C@@]2(Cc3ccccc31)c1ccccc1C(=O)N(Cc1ccccc1C(F)(F)F)[C@H]2c1ccc(CO)cc1 | 1.14 (inactive) | -0.345 | 0.21 (inactive) | -0.419 (inactive) | -0.495 (inactive) | -0.48 (inactive) | 2.04 | 0.0489 (inactive) | 0.771 (inactive) | 1.34 | 1.23 | 1.06 | 0.493 | 0.939 | 1.2 | 0.786 | -1.55 (inactive) | 0.01 | -0.534 | -0.236 (inactive)
COC(=O)C1(Cc2ccccc2)C=C2C(=C(c3ccccc3)C(=O)C2C)CN1 (stereo not given) | -1.38 (inactive) | 1.23 | 2.11 (inactive) | -0.0273 (inactive) | 0.423 (inactive) | 0.298 (inactive) | 0.208 | -0.66 (inactive) | -3.74 (inactive) | -3.29 | -0.874 | 0.24 | -0.515 | -0.451 | -0.91 | -0.832 | -1.12 (inactive) | 0.213 | -0.291 | -0.358 (inactive)
COC(=O)[C@@]1(Cc2ccc(OC)cc2)[C@H]2c3cc(C(=O)N(C)C)n(Cc4ccccc4)c3C[C@H]2CN1C(=O)c1ccccc1 | -1.25 (inactive) | 0.748 | 0.49 (inactive) | 0.194 (inactive) | -1.39 (inactive) | 0.594 (inactive) | 0.686 | -1.52 (inactive) | -1.09 (inactive) | 2.49 | 0.0457 | 0.245 | -2.3 | -2.27 | -2.17 | 2.45 | -0.45 (inactive) | -0.398 | -1.85 | 0.616 (inactive)
